Laboratory results taken from PubChem BioAssay (NCATS).
Results filed as inconclusive are left out. Active and inactive are the calls of the source. The call rests on the fitted dose curve; in most records, active means well fitted curve in the direction sought with a large enough effect; inconclusive means small, poorly fitted or top-dose-only effect, or another doubt; inactive means no such curve, though single readings can be large; an effect the other way counts as inactive or inconclusive.

What was measured:
HaCat = experiment: Cytotoxic Profiling of Annotated Libraries Using Quantitative High-Throughput Screening (AID 1296008); details: Five cell lines viability, CellTiter-Glo ATP luminescence, 48-72 h; max response: hits give low values; further: nearly all actives have a fitted effect of over 60% in size
How it was run: (§1)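 Cells exposed to compounds for 48 or 72 hr at 37 degrees Celsius. Viability read as ATP-coupled luminescence with CellTiter-Glo after 10 min at room temperature.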

KB-3-1 = experiment: as above; details: Five cell lines viability, CellTiter-Glo ATP luminescence, 48-72 h; max response: hits give low values
How it was run: as §1

NIH3T3 = experiment: as above; details: Five cell lines viability, CellTiter-Glo ATP luminescence, 48-72 h; max response: hits give low values
How it was run: as §1

C33A = experiment: Primary qHTS to identify gynecologic anti-cancer compounds using libraries of approved drugs and bioactive compounds (AID 1345084); details: Gynecologic cancer cell panel viability, ATPlite luminescence, 48 h; series mostly up to 57.5 µM; further: nearly all actives have a fitted effect of over 55% in size
How it was run: (§2)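 Five-point cytotoxicity, 48 h drug exposure at 37 C, 5% CO2, on cells seeded 16 h beforehand. ATP content read by ATPlite luminescence.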

CAOV3 = experiment: as above; details: Gynecologic cancer cell panel viability, ATPlite luminescence, 48 h; series mostly up to 57.5 µM
How it was run: as §2

CASKI = experiment: as above; details: Gynecologic cancer cell panel viability, ATPlite luminescence, 48 h; series mostly up to 57.5 µM
How it was run: as §2

Es-2 = experiment: as above; details: Gynecologic cancer cell panel viability, ATPlite luminescence, 48 h; series mostly up to 57.5 µM
How it was run: as §2

HeLa = experiment: as above; details: Gynecologic cancer cell panel viability, ATPlite luminescence, 48 h; series mostly up to 57.5 µM
How it was run: as §2

Hek293T = experiment: as above; details: Gynecologic cancer cell panel viability, ATPlite luminescence, 48 h, control line for the selectivity index; series mostly up to 57.5 µM
How it was run: as §2

JEG-3 = experiment: as above; details: Gynecologic cancer cell panel viability, ATPlite luminescence, 48 h; series mostly up to 57.5 µM
How it was run: as §2

OV90 = experiment: as above; details: Gynecologic cancer cell panel viability, ATPlite luminescence, 48 h; series mostly up to 57.5 µM
How it was run: as §2
On the % scale 0 is the no-effect control and ±100 the full control effect.

CC1=CC(=O)C(=C(C)C)CC2C1CCC2(C)O (configuration not stated)
inactive: max response (HaCat) -1.27% | max response (KB-3-1) 8.27% | max response (NIH3T3) -2.64% | Potency (C33A) | Potency (CAOV3) | Potency (CASKI) | Potency (Es-2) | Potency (HeLa) | Potency (Hek293T) | Potency (JEG-3) | Potency (OV90)

CC(=O)N[C@@H](CCCCN)C(=O)N(C)[C@@H](CC(C)C)C(=O)N[C@H](C(=O)N(C)[C@@H](Cc1ccccc1)C(=O)N[C@H](Cc1ccccc1)C(N)=O)C(C)C
inactive: max response (HaCat) -11.8% | outcome (KB-3-1) | max response (NIH3T3) -4.99% | activity change, negative = cytotoxicity (C33A) 18.7% [at 6.55 µM] | activity change, negative = cytotoxicity (CAOV3) 6.22% [at 6.55 µM] | activity change, negative = cytotoxicity (CASKI) 2.04% [at 6.55 µM] | activity change, negative = cytotoxicity (Es-2) -0.643% [at 6.55 µM] | activity change, negative = cytotoxicity (HeLa) 16.5% [at 6.55 µM] | activity change, negative = cytotoxicity (Hek293T) 8.12% [at 6.55 µM] | activity change, negative = cytotoxicity (JEG-3) -0.179% [at 6.55 µM] | activity change, negative = cytotoxicity (OV90) -1.74% [at 6.55 µM]

O=S(=O)(NC1CCC(c2cc(F)ccc2F)(S(=O)(=O)c2ccc(Cl)cc2)CC1)C(F)(F)F (configuration not stated)
inactive: max response (HaCat) -23.1% | max response (KB-3-1) 5.9% | max response (NIH3T3) -17.1% | Potency (C33A) | Potency (CAOV3) | Potency (CASKI) | Potency (Es-2) | Potency (HeLa) | Potency (Hek293T) | Potency (JEG-3) | Potency (OV90)

Clc1cc2c(NC3CCCC3)nnc(-c3ccncc3)c2cc1Cl
inactive: max response (HaCat) -55.6% | max response (KB-3-1) 2.36% | max response (NIH3T3) -2.41% | Potency (C33A) | Potency (CAOV3) | Potency (CASKI) | Potency (Es-2) | Potency (HeLa) | Potency (Hek293T) | Potency (JEG-3) | Potency (OV90)

C=C1C(=O)OC2C1C(O)CC1(C)C(O)CCC(C=O)C21 (configuration not stated)
inactive: max response (HaCat) -11.8% | outcome (KB-3-1) | max response (NIH3T3) -0.523% | Potency (C33A) | Potency (CAOV3) | Potency (CASKI) | Potency (Es-2) | Potency (HeLa) | Potency (Hek293T) | Potency (JEG-3) | Potency (OV90)

O=S(=O)(c1ccc(S(=O)(=O)n2cnc3ccccc32)cc1)N1CCCCCC1
inactive: max response (HaCat) -9.6% | max response (KB-3-1) 6.01% | max response (NIH3T3) -4.79% | Potency (C33A) | Potency (CAOV3) | Potency (CASKI) | Potency (Es-2) | Potency (HeLa) | Potency (Hek293T) | Potency (JEG-3) | Potency (OV90)

C[C@@H]1O[C@@H](O[C@H]2[C@H](O)[C@@H](C(=O)O)O[C@@H](O[C@H]3CC[C@@]4(C)C(CC[C@]5(C)C4CC=C4C6CC(C)(C)CC[C@]6(C(=O)O)CC[C@]45C)C3(C)C)[C@@H]2O[C@@H]2OC[C@@H](O)[C@H](O)[C@H]2O)[C@H](O)[C@H](O)[C@H]1O (some centres not stated)
inactive: max response (HaCat) -12.7% | max response (KB-3-1) 9.7% | max response (NIH3T3) 0.526% | activity change, negative = cytotoxicity (C33A) 12.7% [at 11.6 µM] | activity change, negative = cytotoxicity (CAOV3) -1.86% [at 11.6 µM] | activity change, negative = cytotoxicity (CASKI) -0.197% [at 11.6 µM] | activity change, negative = cytotoxicity (Es-2) -1.84% [at 11.6 µM] | activity change, negative = cytotoxicity (HeLa) 10.5% [at 11.6 µM] | activity change, negative = cytotoxicity (Hek293T) 5.25% [at 11.6 µM] | activity change, negative = cytotoxicity (JEG-3) 3.19% [at 11.6 µM] | activity change, negative = cytotoxicity (OV90) 2.8% [at 11.6 µM]

C=CC(C)(CC/C=C(\C)C(=O)OC)OC1OC(COC(=O)CC(C)(O)CC(=O)O)C(OC2OC(CO)C(O)C(O)C2O)C(O)C1O (configuration not stated)
inactive: max response (HaCat) -0.66% | outcome (KB-3-1) | max response (NIH3T3) 2.15% | Potency (C33A) | Potency (CAOV3) | Potency (CASKI) | Potency (Es-2) | Potency (HeLa) | Potency (Hek293T) | Potency (JEG-3) | Potency (OV90)

CC(C)(C)CCN1C[C@@H]2C(CNC(=O)c3cc(Cl)cc(Cl)c3)[C@@H]2C1 (some centres not stated)
inactive: max response (HaCat) -17.8% | max response (KB-3-1) -5.02% | max response (NIH3T3) -2.97% | Potency (C33A) | Potency (CAOV3) | Potency (CASKI) | Potency (Es-2) | Potency (HeLa) | Potency (Hek293T) | Potency (JEG-3) | Potency (OV90)

O=[N+]([O-])c1cn2c(n1)OCC(OCc1ccc(OC(F)(F)F)cc1)C2 (configuration not stated)
inactive: max response (HaCat) -6.12% | max response (KB-3-1) -10.4% | max response (NIH3T3) 0.653% | Potency (C33A) | Potency (CAOV3) | Potency (CASKI) | Potency (Es-2) | Potency (HeLa) | Potency (Hek293T) | Potency (JEG-3) | Potency (OV90)

COc1cc2c(cc1O)[C@H](c1ccc(O[C@@H]3O[C@H](CO)[C@@H](O)[C@H](O)[C@H]3O)c(OC)c1)[C@@H](CO)[C@](O)(CO)C2
inactive: max response (HaCat) -2.06% | outcome (KB-3-1) | max response (NIH3T3) 2.92% | Potency (C33A) | Potency (CAOV3) | Potency (CASKI) | Potency (Es-2) | Potency (HeLa) | Potency (Hek293T) | Potency (JEG-3) | Potency (OV90)

CC(=O)O[C@@H]1C[C@@H](OC(C)=O)C(C)(C)/C=C/[C@H](C)[C@H](OC(C)=O)[C@@]2(O)C[C@H](C)[C@H](OC(=O)c3ccccc3)[C@@H]2/C=C/1C
inactive: max response (HaCat) 4.68% | max response (KB-3-1) 5.28% | max response (NIH3T3) -4.04% | Potency (C33A) | Potency (CAOV3) | Potency (CASKI) | Potency (Es-2) | Potency (HeLa) | Potency (Hek293T) | Potency (JEG-3) | Potency (OV90)

COC(=O)C1=COC(OC2OC(CO)C(O)C(O)C2O)C2C1C=CC2(O)CO (configuration not stated)
inactive: max response (HaCat) -21.5% | outcome (KB-3-1) | max response (NIH3T3) 3.54% | Potency (C33A) | Potency (CAOV3) | Potency (CASKI) | Potency (Es-2) | Potency (HeLa) | Potency (Hek293T) | Potency (JEG-3) | Potency (OV90)

CC(C)CC1NC(=O)C2CC3(O)c4ccccc4NC3N2C1=O (configuration not stated)
inactive: max response (HaCat) -17.2% | max response (KB-3-1) 7.2% | max response (NIH3T3) -1.31% | Potency (C33A) | Potency (CAOV3) | Potency (CASKI) | Potency (Es-2) | Potency (HeLa) | Potency (Hek293T) | Potency (JEG-3) | Potency (OV90)

Cc1ccc(-c2ccc3c(ccc4sc5c(c43)NC[C@@H](C)NC5=O)n2)cn1
inactive: max response (HaCat) -8.25% | outcome (KB-3-1) | max response (NIH3T3) -0.392% | Potency (C33A) | Potency (CAOV3) | Potency (CASKI) | Potency (Es-2) | Potency (HeLa) | Potency (Hek293T) | Potency (JEG-3) | Potency (OV90)

CC(=O)O[C@@H]1c2c(C)coc2C(=O)[C@@]23O[C@@H]2CC[C@H](C)[C@@]13C
inactive: max response (HaCat) -14.6% | max response (KB-3-1) 9.51% | max response (NIH3T3) 4.3% | Potency (C33A) | Potency (CAOV3) | Potency (CASKI) | Potency (Es-2) | Potency (HeLa) | Potency (Hek293T) | Potency (JEG-3) | Potency (OV90)

CC(C)c1cc2c(c(O)c1O)[C@@]13CCCC(C)(C)[C@@H]1[C@H](OC3=O)C2=O
inactive: max response (HaCat) -2.13% | max response (KB-3-1) -17.1% | max response (NIH3T3) 3.28% | Potency (C33A) | Potency (CAOV3) | Potency (CASKI) | Potency (Es-2) | Potency (HeLa) | Potency (Hek293T) | Potency (JEG-3) | Potency (OV90)

COC(=O)c1ccccc1O[C@@H]1O[C@H](CO)[C@@H](O)[C@H](O)[C@H]1O[C@@H]1O[C@@H](C)[C@H](O)[C@@H](O)[C@H]1O
inactive: max response (HaCat) -1.51% | max response (KB-3-1) 3.4% | max response (NIH3T3) 0.854% | Potency (C33A) | Potency (CAOV3) | Potency (CASKI) | Potency (Es-2) | Potency (HeLa) | Potency (Hek293T) | Potency (JEG-3) | Potency (OV90)

O=C(O)c1cc(-c2c(-c3ccccc3)nn3ccccc23)n[nH]c1=O
inactive: max response (HaCat) -37.3% | outcome (KB-3-1) | max response (NIH3T3) -3.95% | Potency (C33A) | Potency (CAOV3) | Potency (CASKI) | Potency (Es-2) | Potency (HeLa) | Potency (Hek293T) | Potency (JEG-3) | Potency (OV90)

O=C(NCc1ccc(F)cc1)C(=O)c1c[nH]c2ccccc12
inactive: max response (HaCat) -19.7% | max response (KB-3-1) -9.55% | max response (NIH3T3) -16.4% | Potency (C33A) | Potency (CAOV3) | Potency (CASKI) | Potency (Es-2) | Potency (HeLa) | Potency (Hek293T) | Potency (JEG-3) | Potency (OV90)

C/C1=C\C[C@]2(C)C(=O)C(O)=C([C@H](C)CO)[C@H]2C/C=C(\C)[C@@H](O)CC/C(C)=C/CC1
inactive: max response (HaCat) 0.087% | max response (KB-3-1) 0.384% | max response (NIH3T3) -2.65% | Potency (C33A) | Potency (CAOV3) | Potency (CASKI) | Potency (Es-2) | Potency (HeLa) | Potency (Hek293T) | Potency (JEG-3) | Potency (OV90)

OC[C@H]1O[C@@H](O[C@H]2[C@H](OCc3ccccc3)O[C@H](CO[C@@H]3OC[C@@H](O)[C@H](O)[C@H]3O)[C@@H](O)[C@@H]2O)[C@H](O)[C@@H](O)[C@@H]1O
inactive: max response (HaCat) -3.65% | max response (KB-3-1) 4.93% | max response (NIH3T3) -3.84% | Potency (C33A) | Potency (CAOV3) | Potency (CASKI) | Potency (Es-2) | Potency (HeLa) | Potency (Hek293T) | Potency (JEG-3) | Potency (OV90)
